The results in this text go back to PubChem BioAssay (NCATS).

Experiment [1] addresses Rap guanine nucleotide exchange factor 3 (Homo sapiens) (UniProt O95398). The experiment in a line: Confirmatory qHTS for antagonist of cAMP-regulated guanine nucleotide exchange factor 3 (EPAC1) (AID 1645880). Also: nearly all actives have a fitted effect of over 55% in size. Also: potency is read from the fitted curve at half-maximal effect. In a few lines:
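Nucleotide exchange uses 100 nM EPAC1, 250 nM RAP1B-BODIPY-GDP and 50 uM GDP, with compounds in a concentration-titration series. After 5 min at room temperature, fluorescence (480 nm ex/540 nm em) is read every 5 min for 30 min. Data are normalized to control ATA and DMSO.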
For orientation: Quantitative high-throughput screening tests each substance at several concentrations.

The target is the same in experiment [2]. The experiment in a line: Confirmatory qHTS for agonist of cAMP-regulated guanine nucleotide exchange factor 3 (EPAC1) (AID 1645881). Also: nearly all actives have a fitted effect of over 75% in size. Also: potency is read from the fitted curve at half-maximal effect.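 As to activation: EPAC1 catalysed release of BODIPY-GDP from Rap1B seen as fluorescence loss; 100% = effect of cAMP agonist control.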
The target in experiment [3] is Rap guanine nucleotide exchange factor 4 (Homo sapiens) (UniProt Q8WZA2). The experiment in a line: Confirmatory qHTS for agonist of cAMP-regulated guanine nucleotide exchange factor 4 (EPAC2) (AID 1645884).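 Also: nucleotide exchange releases bodipy-GDP from Rap1 and this lowers its fluorescence; nearly all actives have a fitted effect of over 65% in size.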 Also: potency is read from the fitted curve at half-maximal effect. As to activation: % is scaled to controls: 0 for no effect and ±100 for the full control effect.
Chain of Rap guanine nucleotide exchange factor 4 (Homo sapiens) (Q8WZA2 whole entry, looked up): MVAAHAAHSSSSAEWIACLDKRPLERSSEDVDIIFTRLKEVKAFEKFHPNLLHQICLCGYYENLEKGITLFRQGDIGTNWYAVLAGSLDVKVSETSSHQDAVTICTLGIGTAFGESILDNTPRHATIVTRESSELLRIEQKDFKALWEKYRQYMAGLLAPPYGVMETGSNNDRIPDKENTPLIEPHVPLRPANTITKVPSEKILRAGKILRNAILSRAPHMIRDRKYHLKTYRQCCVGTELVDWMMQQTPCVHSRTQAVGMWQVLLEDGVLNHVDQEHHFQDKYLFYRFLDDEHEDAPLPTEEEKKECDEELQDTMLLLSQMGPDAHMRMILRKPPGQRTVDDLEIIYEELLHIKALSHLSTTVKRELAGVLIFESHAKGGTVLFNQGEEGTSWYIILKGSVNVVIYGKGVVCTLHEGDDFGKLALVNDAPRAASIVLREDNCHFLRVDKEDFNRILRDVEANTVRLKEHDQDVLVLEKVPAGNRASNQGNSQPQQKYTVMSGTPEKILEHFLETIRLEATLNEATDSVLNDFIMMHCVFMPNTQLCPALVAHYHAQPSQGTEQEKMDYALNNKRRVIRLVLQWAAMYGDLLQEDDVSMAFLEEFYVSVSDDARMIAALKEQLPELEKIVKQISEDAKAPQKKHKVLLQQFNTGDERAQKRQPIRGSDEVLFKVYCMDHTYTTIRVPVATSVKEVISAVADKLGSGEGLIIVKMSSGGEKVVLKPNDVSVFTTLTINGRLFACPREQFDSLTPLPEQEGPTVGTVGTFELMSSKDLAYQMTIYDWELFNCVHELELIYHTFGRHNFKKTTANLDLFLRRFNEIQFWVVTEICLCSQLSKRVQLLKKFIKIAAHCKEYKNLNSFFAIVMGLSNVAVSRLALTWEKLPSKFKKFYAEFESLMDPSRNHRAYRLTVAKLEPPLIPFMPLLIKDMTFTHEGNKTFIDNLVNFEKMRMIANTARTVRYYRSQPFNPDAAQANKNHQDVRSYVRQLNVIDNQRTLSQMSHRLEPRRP
The target is the same in experiment [4]. The experiment in a line: Confirmatory qHTS for antagonist of cAMP-regulated guanine nucleotide exchange factor 4 (EPAC2) (AID 1645885). Also: nearly all actives have a fitted effect of over 25% in size. As to activity change, negative = inhibition: % is scaled to controls: 0 for no effect and ±100 for the full control effect.
For experiment [5], the target named is Rap guanine nucleotide exchange factor 3 (Homo sapiens) (UniProt O95398). The experiment in a line: Counterscreen qHTS for antagonist of cAMP-regulated guanine nucleotide exchange factor 3 (EPAC1) (AID 1645888).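 Also: fluorescence loss as bound BODIPY-GDP is released from Rap1B; % of control where 0% means no effect.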 In a few lines: (§1)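 Rap1B-BODIPY-GDP 250 nM + GDP 50 uM; cpds 7-pt, final 9.74 nM–152 uM (activator mode) or from 7.32 nM upwards (inhibitor mode); RT; FI 480/540 nm at 5 and 30 min, then ± cAMP, reread.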
Chain of Rap guanine nucleotide exchange factor 3 (Homo sapiens) (O95398 whole entry, looked up): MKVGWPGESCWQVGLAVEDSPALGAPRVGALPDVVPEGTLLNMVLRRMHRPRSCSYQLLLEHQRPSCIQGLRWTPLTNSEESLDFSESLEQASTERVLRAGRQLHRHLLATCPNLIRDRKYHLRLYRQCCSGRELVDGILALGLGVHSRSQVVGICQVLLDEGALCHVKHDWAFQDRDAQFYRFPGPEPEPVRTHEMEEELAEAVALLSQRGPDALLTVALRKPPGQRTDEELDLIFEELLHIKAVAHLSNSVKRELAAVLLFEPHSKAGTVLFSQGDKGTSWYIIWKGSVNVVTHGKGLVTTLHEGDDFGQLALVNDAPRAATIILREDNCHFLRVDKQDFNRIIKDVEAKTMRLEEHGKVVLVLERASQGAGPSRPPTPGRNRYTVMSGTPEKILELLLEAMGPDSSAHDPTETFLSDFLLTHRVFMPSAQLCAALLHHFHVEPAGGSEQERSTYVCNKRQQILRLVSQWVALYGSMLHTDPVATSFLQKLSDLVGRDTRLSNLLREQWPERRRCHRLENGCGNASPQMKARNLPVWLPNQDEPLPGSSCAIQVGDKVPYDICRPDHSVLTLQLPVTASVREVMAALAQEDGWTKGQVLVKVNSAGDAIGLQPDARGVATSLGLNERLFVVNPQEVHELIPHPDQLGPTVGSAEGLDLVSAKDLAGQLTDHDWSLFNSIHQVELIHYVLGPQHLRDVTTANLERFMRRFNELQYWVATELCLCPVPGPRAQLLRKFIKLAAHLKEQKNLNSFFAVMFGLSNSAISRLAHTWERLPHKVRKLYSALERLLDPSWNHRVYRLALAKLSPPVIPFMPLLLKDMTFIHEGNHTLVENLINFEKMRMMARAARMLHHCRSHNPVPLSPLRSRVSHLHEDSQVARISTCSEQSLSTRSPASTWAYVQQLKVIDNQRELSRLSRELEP
A general note: The purpose of a counterscreen is to sort out artefacts and off-target activity.

The target is the same in experiment [6]. Put plainly: Counterscreen qHTS for agonist of cAMP-regulated guanine nucleotide exchange factor 3 (EPAC1) (AID 1645889). Also: nearly all actives have a fitted effect of over 40% in size. Also: potency is read from the fitted curve at half-maximal effect. As to activation: % of control where 0% means no effect. The method, boiled down:
as §1

Each structure is given as a SMILES string. Records with an inconclusive call do not appear. A number with no mark means an inactive call. Activity calls are given as the source filed them. Calls follow the shape of the dose curve; as a rule, active = well fitted curve in the direction sought with a large enough effect; inconclusive = small, poorly fitted or top-dose-only effect, or another doubt; inactive = no such curve, though single readings can be large; an effect the other way counts as inactive or inconclusive.

Consider `COCCNC(=O)CS(=O)Cc1nc(-c2ccc(Cl)cc2)oc1C` (stereo unspecified), for which the Potency result in experiment [1], in experiment [2] and in experiment [4] was “inactive” each time. Moreover, the activation is 3.09% [at 17.1 µM, percent relative to cAMP agonist control] in experiment [3] and 14.9% [at 30.8 µM] in experiment [6]. In addition, the activity change, negative = inhibition in experiment [5] was 7.48% [at 30.8 µM].
Turning to `CCN1/C(=C/c2ccc3cc(C)ccc3[n+]2CC)Sc2ccccc21`, in experiment [1], the Potency was 75.7 µM (active). Further, the Potency result in experiment [2], in experiment [3], in experiment [4], in experiment [5] and in experiment [6] was “inactive” each time.
Turning to `COc1cc(/C=C(\C#N)C(=O)NC(C)C)cc(Cl)c1O`, the Potency result in experiment [1], in experiment [2], in experiment [3], in experiment [4], in experiment [5] and in experiment [6] was “inactive” throughout.
Turning to `Cn1cc([C@]2(O)C(=O)Nc3ccccc32)c2ccccc21`, the Potency entry in experiment [1], in experiment [2] and in experiment [4] was “inactive” in each case. The activation in experiment [3] is 0.506% [at 17.1 µM, percent relative to cAMP agonist control]; in experiment [6], 2.4% [at 30.8 µM]. For the same compound, the activity change, negative = inhibition in experiment [5] was -2.77% [at 30.8 µM].
With `COc1cc2c(cc1OC)C(c1ccccc1Cl)N(C)CC2` (stereo unspecified), the Potency result in experiment [1], in experiment [2] and in experiment [4] was “inactive” each time. Moreover, the activation in experiment [3] is 2.32% [at 17.1 µM, percent relative to cAMP agonist control]; in experiment [6], 9.1% [at 30.8 µM]. Further, the activity change, negative = inhibition in experiment [5] is 3.04% [at 30.8 µM].
As for `Cn1c(=O)cc(N2CCN(C(=O)c3ccco3)CC2)[nH]c1=O`, the Potency result in experiment [1], in experiment [2], in experiment [3], in experiment [4], in experiment [5] and in experiment [6] was “inactive” in each case.
Take `CCOC(=O)c1c(CC(C)C)csc1N`: the Potency entry in experiment [1], in experiment [2], in experiment [3], in experiment [4], in experiment [5] and in experiment [6] was “inactive” in each case.
On to `O=C1c2cc(O)c(O)cc2OC(c2ccc(O)c(O)c2)C1O` (stereo unspecified), for which the Potency in experiment [1] is 42.6 µM (active). Also, the Potency result in experiment [2], in experiment [3], in experiment [4], in experiment [5] and in experiment [6] was “inactive” in each case.
Turning to `COc1ccc(S(=O)(=O)CC(=O)c2cc3cc(Br)ccc3oc2=O)cc1`, in experiment [1], the Potency is 50.1 µM (active). The Potency entry in experiment [2] and in experiment [4] was “inactive” throughout. The activation in experiment [3] is -4.99% [at 17.1 µM, percent relative to cAMP agonist control]; in experiment [6], 7.34% [at 30.8 µM]. The activity change, negative = inhibition in experiment [5] is -4.76% [at 30.8 µM].
Consider `CCOC(=O)C1=C(C)OC(N)=C(C#N)C1c1ccc(OC)c(CSc2ccccn2)c1` (stereo unspecified), for which the Potency result in experiment [1], in experiment [2] and in experiment [4] was “inactive” in each case. Moreover, the activation in experiment [3] is 7.18% [at 17.1 µM, percent relative to cAMP agonist control]; in experiment [6], 28.3% [at 30.8 µM]. In experiment [5], the activity change, negative = inhibition is -6.88% [at 30.8 µM].
Regarding `Cc1c(OC(C)C(=O)NC(Cc2c[nH]c3ccc(O)cc23)C(=O)O)ccc2c1oc(=O)c1ccccc12` (stereo unspecified), the Potency in experiment [1] is 13.5 µM (active). Also, the Potency result in experiment [2], in experiment [3], in experiment [4], in experiment [5] and in experiment [6] was “inactive” in each case.
On to `CCCN1C(=O)c2cc(C(=O)Nc3ccccc3CC)ccc2C1O` (stereo unspecified), for which the Potency entry in experiment [1], in experiment [2], in experiment [3], in experiment [4], in experiment [5] and in experiment [6] was “inactive” in each case.
Consider `COc1cccc(NC(=O)CN(C)C(=O)CNC(=O)c2ccc(Oc3ccccc3)cc2)c1`, for which the Potency result in experiment [1], in experiment [2] and in experiment [4] was “inactive” in each case. The activation was 6.73% [at 17.1 µM, percent relative to cAMP agonist control] in experiment [3] and 29.7% [at 30.8 µM] in experiment [6]. Moreover, the activity change, negative = inhibition in experiment [5] is -3.89% [at 30.8 µM].
Consider `COc1ccc(CCNC(=O)c2c(C)nn(-c3ccc(F)cc3)c2-n2cccc2)cc1OC`, for which the Potency entry in experiment [1], in experiment [2], in experiment [3], in experiment [4], in experiment [5] and in experiment [6] was “inactive” throughout.
In the case of `CCCCC(Sc1nc2cc3c(cc2c(=O)n1CCCC(=O)NCc1ccc2c(c1)OCO2)OCO3)C(=O)OCC` (stereo unspecified), the Potency entry in experiment [1], in experiment [2], in experiment [3], in experiment [5] and in experiment [6] was “inactive” each time. Also, the outcome in experiment [4] is “inactive [at 12.7 µM]”.
For the compound `O=c1[nH]c2cc3c(cc2cc1CN(Cc1ccccc1)Cc1nnnn1Cc1ccco1)OCCO3`, the Potency in experiment [1] is 42.6 µM (active). In addition, the Potency result in experiment [2], in experiment [3], in experiment [4], in experiment [5] and in experiment [6] was “inactive” each time.
For the compound `CCOC(=O)c1c(NC(=O)c2ccc(S(=O)(=O)N3CCC(C)CC3)cc2)sc2c1CCN(C(C)C)C2`, the Potency result in experiment [1] and in experiment [5] was “inactive” in each case. The Potency in experiment [2] is 89.1 µM (active); in experiment [3], 31.6 µM (active); in experiment [6], 44.7 µM (active). The outcome in experiment [4] was “inactive [at 12.7 µM]”.
`O=C(Nc1cccc(C(F)(F)F)c1)c1cccc(NS(=O)(=O)c2ccc(O)c(C(=O)O)c2)c1`: the Potency in experiment [1] was 60.1 µM (active). The Potency entry in experiment [2], in experiment [3], in experiment [4], in experiment [5] and in experiment [6] was “inactive” in each case.
Consider `CCCCOC(=O)CSc1nnc(-c2ccc(Cl)cc2Cl)o1`, for which the Potency entry in experiment [1], in experiment [2] and in experiment [4] was “inactive” each time. The activation is 5.42% [at 17.1 µM, percent relative to cAMP agonist control] in experiment [3] and 14.1% [at 30.8 µM] in experiment [6]. Further, in experiment [5], the activity change, negative = inhibition was -4.49% [at 30.8 µM].
As to `Cc1ccc(-n2nc3ccc(NC(=O)/C=C/c4ccco4)cc3n2)cc1`, in experiment [1], the Potency is 39.8 µM (active). Further, the Potency result in experiment [2] and in experiment [4] was “inactive” in each case. The activation is 5.31% [at 17.1 µM, percent relative to cAMP agonist control] in experiment [3] and 13.9% [at 30.8 µM] in experiment [6]. Also, the activity change, negative = inhibition in experiment [5] is 8.52% [at 30.8 µM].
In the case of `CC1Cc2cc(C(=O)O)ccc2O1` (stereo unspecified), the Potency entry in experiment [1], in experiment [2], in experiment [3], in experiment [4], in experiment [5] and in experiment [6] was “inactive” throughout.
